# Assay results from PubChem BioAssay (NCI).
# The panel holds about 79,000 compounds, 15% with a hit somewhere; the sample as a whole holds those more often. Values without a mark were called inactive. Calls of active or inactive are those of the source. No stated cut-off is given here; in the data, active means growth inhibition above about 70%; inactive means the rest.
# Assay: NCI Yeast Anticancer Drug Screen. Data for the sgs1 mgt1 strain (AID 161);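 further: 0% = growth of cultures given vehicle only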
# Conditions: S. cerevisiae sgs1 mgt1 strain, at 5.0 µM (retest, dose inferred, filed as 0.5), stronger effect = higher value
# Method in brief: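 Percent growth inhibition was derived by comparing compound-exposed mutant yeast with vehicle-exposed cultures. The strain carries alterations in DNA damage repair.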
row,SMILES,growth inhibition
1,O=C(Cc1c2ccccc2cc2c1ccc1ccccc12)N(CCCl)CCCl,80% (active)
2,CC[C@@]1(O)C(=O)OCc2c1cc1n(c2=O)Cc2cc3c(OC)cccc3nc2-1,71% (active)
3,CCOC(=O)NP(=O)(NNc1ccccc1)NNc1ccccc1,92% (active)
4,C=C1C(=O)O[C@@H]2C[C@@H](C)[C@@H]3C=CC(=O)[C@@]3(C)[C@@H](O)[C@H]12,3%
5,O=C(O)C(F)(F)F.[Ag],99% (active)
6,O=C(CBr)Nc1ccccc1,36%
7,C1=C[N-]c2c3c(ccc2=C1)=CC=C[N-]3.C1=C[N-]c2c3c(ccc2=C1)=CC=C[N-]3.F[P-](F)(F)(F)(F)F.[Cu+2],47%
8,O=[N+]([O-])/C=C/c1ccccc1Cl,67%
9,CCOP(=S)(OCC)SSSP(=S)(OCC)OCC,7%
10,CCOC(=O)c1ccc(N=Cc2ccc(N(CCCl)CCCl)cc2C)cc1,14%
11,COc1ccc2c(c1)CCC(N1CCCC(=O)C1)C2 (centres undefined),8%
12,CCCCCCC(=O)[O][Hg][c]1ccccc1,100% (active)
13,CCC[CH2][Sn]1([CH2]CCC)[O]C(=O)c2cccnc2[S]1,55%
14,C[AsH](C)CC[AsH](C)C.C[AsH](C)CC[AsH](C)C.C[AsH](C)CC[AsH](C)C.[Ni],93% (active)
15,O=c1[nH]c2ccccc2n1C1CCN(CCCC(c2ccc(F)cc2)c2ccc(F)cc2)CC1,4%
16,O=[C-]c1ccccc1[C-]=O.[Pd+2].c1ccc([PH+](c2ccccc2)c2ccccc2)cc1.c1ccc([PH+](c2ccccc2)c2ccccc2)cc1,23%
17,c1ccc(C(c2ccccc2)c2cccnc2)cc1,16%
18,C#CC[As+](c1ccccc1)(c1ccccc1)c1ccccc1,45%
19,CC[CH2][Pb]([CH2]CC)([CH2]CC)[O]C(C)=O,100% (active)
20,CC[PH+](CC)CC.[Cl][Au],97% (active)
21,CN(C)[PH+](N(C)C)N(C)C.CN(C)[PH+](N(C)C)N(C)C.[C-]#[O+].[C-]#[O+].[C-]#[O+].[C-]#[O+].[C-]#[O+].[C-]#[O+].[Co].[Co].[Hg],1%
22,CC1=C(N2CC2)C(=O)c2nc3n(c2C1=O)CCC3OC(=O)CCl (centres undefined),18%
23,[N-]=[N+]=Nc1c([N+](=O)[O-])c(=O)n2c3c(cccc13)CCC2,28%
24,CCC[CH2][Sn]1([CH2]CCC)[O]CC(CN2CCCCC2)[O]1 (centres undefined),32%

# Same assay, conditions: S. cerevisiae sgs1 mgt1 strain, at 50.0 µM (retest, dose inferred, filed as 5.0), stronger effect = higher value
row,SMILES,growth inhibition
1,CC12CCC(=O)C=C1CCC1C2CCC2(C)C(O[Si](C)(C)OC3CCC4C5CCC6=CC(=O)CCC6(C)C5CCC34C)CCC12 (centres undefined),37%
2,CC1=C[C@H]2O[C@H]3C[C@H]4OC(=O)/C=C\C=C\C(=O)OCC[C@@H](C)[C@H](O)C(=O)OC[C@@]2(CC1)[C@@]4(C)[C@]31CO1,99% (active)
3,CCCCCCCC[As](C)(=O)O,-55%
4,OC1C2[C@@H](O)CCCN2C[C@@H](O)[C@H]1O (some centres undefined),14%
5,COC1(O[C@H]2CC[C@H]3[C@@H]4CCC5=CC(=O)CC[C@]5(C)[C@H]4CC[C@]23C)CCCCC1,-33%
6,O=[N+]([O-])c1ccc(CS(=O)(=O)C(Cl)(Cl)Cl)o1,99% (active)
7,CC([CH2][Hg][Cl])c1ccccc1 (centres undefined),99% (active)
8,CC(C)CC[CH2][Pb]([CH2]CCC(C)C)([CH2]CCC(C)C)[O]C(=O)C(Cl)(Cl)Cl,94% (active)
9,COC1OC(OC)[CH]([Hg][Cl])C1OC (centres undefined),99% (active)
10,S=C=[N][Sn]([N]=C=S)([c]1ccccc1)[c]1ccccc1.c1ccc2nc(-c3ccc4ccccc4n3)ccc2c1,99% (active)
11,CSCCC([NH-])C(=O)O.CSCCC([NH-])C(=O)O.[Zn+2] (centres undefined),-1%
12,C[PH+](C)C.C[PH+](C)C.[Au],82% (active)
13,O=C(O)C(Br)C(Br)C(=O)O.[Ag] (centres undefined),100% (active)
14,CCC1CN1P(=O)(Oc1ccccc1)N1CC1CC (centres undefined),2%
15,CCCCCc1cc(O)c(CCCC)c(O)c1,90% (active)
16,N#CC(Cl)(Cl)CCl,42%
17,O=C(Cc1c2ccccc2cc2c1ccc1ccccc12)N(CCCl)CCCl,98% (active)
18,CC[C@@]1(O)C(=O)OCc2c1cc1n(c2=O)Cc2cc3c(OC)cccc3nc2-1,88% (active)
19,CCOC(=O)NP(=O)(NNc1ccccc1)NNc1ccccc1,98% (active)
20,C=C1C(=O)O[C@@H]2C[C@@H](C)[C@@H]3C=CC(=O)[C@@]3(C)[C@@H](O)[C@H]12,31%

row,SMILES,growth inhibition
1,O=C(O)C(F)(F)F.[Ag],99% (active)
2,O=C(CBr)Nc1ccccc1,99% (active)
3,C1=C[N-]c2c3c(ccc2=C1)=CC=C[N-]3.C1=C[N-]c2c3c(ccc2=C1)=CC=C[N-]3.F[P-](F)(F)(F)(F)F.[Cu+2],99% (active)
4,O=[N+]([O-])/C=C/c1ccccc1Cl,98% (active)
5,CCOP(=S)(OCC)SSSP(=S)(OCC)OCC,78% (active)
6,CCOC(=O)c1ccc(N=Cc2ccc(N(CCCl)CCCl)cc2C)cc1,39%
7,COc1ccc2c(c1)CCC(N1CCCC(=O)C1)C2 (centres undefined),26%
8,CCCCCCC(=O)[O][Hg][c]1ccccc1,100% (active)
9,CCC[CH2][Sn]1([CH2]CCC)[O]C(=O)c2cccnc2[S]1,97% (active)
10,C[AsH](C)CC[AsH](C)C.C[AsH](C)CC[AsH](C)C.C[AsH](C)CC[AsH](C)C.[Ni],99% (active)
11,O=c1[nH]c2ccccc2n1C1CCN(CCCC(c2ccc(F)cc2)c2ccc(F)cc2)CC1,83% (active)
12,O=[C-]c1ccccc1[C-]=O.[Pd+2].c1ccc([PH+](c2ccccc2)c2ccccc2)cc1.c1ccc([PH+](c2ccccc2)c2ccccc2)cc1,69%
13,c1ccc(C(c2ccccc2)c2cccnc2)cc1,98% (active)
14,C#CC[As+](c1ccccc1)(c1ccccc1)c1ccccc1,100% (active)
15,CC[CH2][Pb]([CH2]CC)([CH2]CC)[O]C(C)=O,100% (active)
16,CC[PH+](CC)CC.[Cl][Au],98% (active)
17,CN(C)[PH+](N(C)C)N(C)C.CN(C)[PH+](N(C)C)N(C)C.[C-]#[O+].[C-]#[O+].[C-]#[O+].[C-]#[O+].[C-]#[O+].[C-]#[O+].[Co].[Co].[Hg],9%
18,CC1=C(N2CC2)C(=O)c2nc3n(c2C1=O)CCC3OC(=O)CCl (centres undefined),60%
19,[N-]=[N+]=Nc1c([N+](=O)[O-])c(=O)n2c3c(cccc13)CCC2,99% (active)
20,CCC[CH2][Sn]1([CH2]CCC)[O]CC(CN2CCCCC2)[O]1 (centres undefined),95% (active)
